6 compounds from PubChem BioAssay (Tox21) can be followed below.

Several values for one entry are separate records, joined by “and”; a condition that tells them apart may be missing. Equal values may be shown once. Records with an inconclusive call do not appear. Some compounds were tested as several samples or in several runs, with calls that do not always agree. Activity calls are given as the source filed them. Unless noted, calls follow the shape of the dose curve; as a rule, active = well fitted curve in the direction sought with a large enough effect in the repeat runs; inconclusive = weak or mixed curves; inactive = no such curve, though single readings can be large; an effect the other way counts as inactive or inconclusive.

Test [1] can be described thus: qHTS assay to identify small molecule agonists of the hypoxia (HIF-1) signaling pathway - cell viability counter screen (AID 1224844; calls by dose curve; also: nearly all actives have a fitted effect of over 50% in size; also: potency is read from the fitted curve at half-maximal effect). Summed up: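 Cytotoxicity measured by CellTiter-Glo ATP luminescence in the wells also read for beta-lactamase signal. Cells were HRE-bla ME-180 (2,000/well, 0.5% dialyzed FBS), exposed to compounds for 17 h at 37C.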
Test [2] is described as follows: qHTS assay to identify small molecule agonists of H2AX (AID 1224845; active = well fitted activation curve with a large enough effect in the signal ratio in the repeat runs, not every such curve was filed as active; the % refers to the signal ratio; also: potency is read from the fitted curve at half-maximal effect). The method in brief: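 Wild-type CHO-K1 cells plated overnight, then exposed 3 hr at 37C to compounds at 15 concentrations (0.76% DMSO). Lysed, then HTRF anti-pH2AX(S139)-cryptate/anti-H2AX-d2 detection after 24 hr at room temperature; emissions 665 and 620 nm.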
A short description of test [3]: qHTS assay to identify small molecule agonists of the hypoxia (HIF-1) signaling pathway (AID 1224846; active = well fitted activation curve with a large enough effect in the signal ratio in the repeat runs, not every such curve was filed as active; the % refers to the signal ratio). Summed up:
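Compounds added to ME-180 cells carrying hypoxia-response-element beta-lactamase reporter (0.5% dialyzed FBS, 5 h preplating), 17 h at 37C; agonist activity detected by CCF4-AM B/G FRET read-out.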

The nature of test [4]: qHTS assay to identify small molecule agonists of H2AX - cell viability counter screen (AID 1224847; calls by dose curve; also: nearly all actives have a fitted effect of over 30% in size; also: potency is read from the fitted curve at half-maximal effect). The method in brief: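 Wild-type CHO-K1 cells (10% FBS medium) were plated overnight at 37C, exposed to compounds at 15 concentrations for 3 hr at 37C (0.76% DMSO final), and viability was read as CellTiter-Glo luminescence after 30 min at room temperature.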
Background: qHTS replaces the single test concentration by a dilution series.

Test [5] can be described thus: qHTS RealTime-Glo MT Cell Viability Assay in HepG2 cells - 24 hour (AID 1224867). Also: nearly all actives have a fitted effect of over 50% in size. Also: potency is read from the fitted curve at half-maximal effect. The method in brief:
(§1)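 Compound treatment began 5 h after plating HepG2 cells (600/well) with NanoLuc luciferase and prosubstrate. Plates stayed at 37 C for 40 h; luminescence was captured at six time points, 0 h through 40 h.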

The nature of test [6]: qHTS RealTime-Glo MT Cell Viability Assay in HEK293 cells - 32 hour (AID 1224868). Also: nearly all actives have a fitted effect of over 50% in size. Also: potency is read from the fitted curve at half-maximal effect. The method in brief:
(§2)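 Quantitative high-throughput screen of the Tox21 10K library in HEK293: cells and RealTime-Glo reagents plated together, compound added at 5 h, luminescence monitored through 40 h at 37 C.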

The nature of test [7]: A CellTox Green Cytotoxicity Assay to monitor cytotoxicity in HEK293 cells - 0 hour (AID 1224869). Also: nearly all actives have a fitted effect of over 50% in size. The method in brief: (§3)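 Fluorescence from a DNA-binding dye excluded by viable cells was measured repeatedly in the same HEK293 wells (600 cells/well) during continuous compound exposure at 37 C. Each assay gives one read point: 0, 8, 16, 24, 32 or 40 h.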
Test [8] is described as follows: qHTS RealTime-Glo MT Cell Viability Assay in HepG2 cells - 40 hour (AID 1224870). Also: nearly all actives have a fitted effect of over 50% in size. Also: potency is read from the fitted curve at half-maximal effect. The method in brief:
(§4)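 HepG2 cells mixed with RealTime-Glo MT reagents (NanoLuc plus cell-permeant prosubstrate) were seeded at 600 cells/well, incubated 5 h at 37 C/5% CO2, then pinned with compounds in DMSO; nonlytic luminescence tracked viability during 40 h treatment.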

Test [9] can be described thus: A CellTox Green Cytotoxicity Assay to monitor cytotoxicity in HEK293 cells - 40 hour (AID 1224871). Also: nearly all actives have a fitted effect of over 45% in size. Also: potency is read from the fitted curve at half-maximal effect. The method in brief:
as §3

Test [10] is described as follows: qHTS RealTime-Glo MT Cell Viability Assay in HEK293 cells - 16 hour (AID 1224872). Also: nearly all actives have a fitted effect of over 50% in size. Also: potency is read from the fitted curve at half-maximal effect. The method in brief: as §2
A short description of test [11]: qHTS RealTime-Glo MT Cell Viability Assay in HepG2 cells - 8 hour (AID 1224873). Also: nearly all actives have a fitted effect of over 55% in size. Also: potency is read from the fitted curve at half-maximal effect. Summed up:
as §4

Test [12] is described as follows: qHTS RealTime-Glo MT Cell Viability Assay in HEK293 cells - 40 hour (AID 1224874). Also: nearly all actives have a fitted effect of over 50% in size. Also: potency is read from the fitted curve at half-maximal effect. To be noted: RealTime-Glo luminescence; max response: stronger effect = lower value. The method in brief:
(§5)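 Luminescence, which tracks viable cell number through reduction of the prosubstrate to a NanoLuc substrate, was read over continuous 37 C culture. Cells (600/well) were premixed with reagent and rested 5 h before 23 nL of compound in DMSO was pinned.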

Test [13] is described as follows: A CellTox Green Cytotoxicity Assay to monitor cytotoxicity in HEK293 cells - 24 hour (AID 1224875). Also: nearly all actives have a fitted effect of over 45% in size. Also: potency is read from the fitted curve at half-maximal effect. The method in brief: as §3
A short description of test [14]: A CellTox Green Cytotoxicity Assay to monitor cytotoxicity in HepG2 cells - 16 hour (AID 1224876). Also: nearly all actives have a fitted effect of over 45% in size. Also: potency is read from the fitted curve at half-maximal effect. Summed up:
(§6)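 Real-time cytotoxicity: fluorescence of a cell-impermeant cyanine dye binding DNA of dead HepG2 cells, measured repeatedly (0–40 h) during compound exposure at 37 C. Cells seeded 600/well with reagent, dosed after 5 h.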

The nature of test [15]: qHTS RealTime-Glo MT Cell Viability Assay in HepG2 cells - 32 hour (AID 1224877). Also: nearly all actives have a fitted effect of over 55% in size. Also: potency is read from the fitted curve at half-maximal effect. Summed up: as §1
A short description of test [16]: A CellTox Green Cytotoxicity Assay to monitor cytotoxicity in HepG2 cells - 24 hour (AID 1224878). Also: nearly all actives have a fitted effect of over 45% in size. Also: potency is read from the fitted curve at half-maximal effect. Summed up:
as §6

Test [17] is described as follows: A CellTox Green Cytotoxicity Assay to monitor cytotoxicity in HepG2 cells - 40 hour (AID 1224879). Also: nearly all actives have a fitted effect of over 40% in size. Also: potency is read from the fitted curve at half-maximal effect. Summed up: as §6
The nature of test [18]: qHTS RealTime-Glo MT Cell Viability Assay in HEK293 cells - 0 hour (AID 1224880). The method in brief: as §5
A short description of test [19]: qHTS assay to identify small molecule antagonists of the estrogen related receptor (ERR) signaling pathway from Tox21 library (AID 1224848). Also: nearly all actives have a fitted effect of over 50% in size. Summed up: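 Tox21 10K compounds in DMSO tested for ERR pathway antagonism in NTP's ERR cell line; 18 h, 37 C exposure; ONE-Glo luminescence.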
The nature of test [20]: qHTS assay to identify small molecule agonists of the estrogen related receptor (ERR) signaling pathway from Tox21 library (AID 1224849; calls by dose curve; also: nearly all actives have a fitted effect of over 15% in size). To be noted: ERR reporter cell line, ONE-Glo luciferase, 18 h; at 92.4 µM (top of the series). Summed up:
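Luminescent agonist read-out (One-Glo, 30-minute room-temperature incubation) following 18-hour compound treatment at 37 C of the ERR cell line, which had been plated 6 hours before dosing.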
% is scaled to controls: 0 for no effect and ±100 for the full control effect.

Regarding `CC(C)(O)C#N`, the Potency result in test [1], in [2], in test [4], in test [5], in test [6] and in test [7] was “inactive” in each case. For the same compound, the Potency entry in test [8], in test [9], in test [10], in test [11], in test [13] and in test [14] was “inactive” in each case. For the same compound, the Potency result in test [15], in test [16], in [17] and in test [18] was “inactive” throughout. Also, the compound was called inactive in [3]. For the same compound, the max response in test [12] was 1.12% (inactive) and 7.67% (inactive).
Turning to `CC(C)CON=O`, the Potency entry in test [1], in test [2], in [4], in [5], in [6] and in test [7] was “inactive” in each case. The Potency result in test [8], in test [9], in test [10], in [13], in [14] and in test [15] was “inactive” throughout. The Potency entry in test [16], in [17] and in [18] was “inactive” throughout. Moreover, the compound was called inactive in test [3]. Also, the max response in [12] was 8.89% (inactive) and 0.247% (inactive).
As for `Nc1ccc([N+](=O)[O-])cc1N`, in test [1], the Potency is 21.9 µM (active) and inactive. Further, the compound was called inactive in test [3]. Moreover, the Potency result in [4], in [19], in test [5], in test [6], in test [7] and in test [8] was “inactive” in each case. Moreover, the Potency entry in test [9], in test [10], in test [13], in test [14], in test [15] and in test [17] was “inactive” in each case. In test [18], the Potency result was “inactive”. Moreover, in test [20], the activity change, positive = activation is -63% (inactive) and 34.6% (active). Besides, the max response in [12] is 0.0622% (inactive) and -18.5% (inactive).
Consider `CCC[CH2][Sn]([Cl])([CH2]CCC)[CH2]CCC`, for which the Potency is 310 nM (active) and 1.1 µM (active) in test [1]; 358 nM (active) and 401 nM (active) in test [2]; 637 nM (active) and 713 nM (active) in test [4]; 1.55 µM (active) and 549 nM (active) in test [5]; 347 nM (active) and 490 nM (active) in test [6]; 979 nM (active) and 347 nM (active) in [8]. The Potency in test [9] is 491 nM (active) and 549 nM (active); in test [10] it was 390 nM (active) and 692 nM (active); in [11] it was 3.47 µM (active) and 1.38 µM (active); in [12] it was 310 nM (active) and 436 nM (active); in test [13], 979 nM (active) and 2.45 µM (active); in test [14], 1.74 µM (active) and 1.23 µM (active). The Potency in [15] was 1.23 µM (active) and 436 nM (active); in test [16], 1.38 µM (active) and 2.19 µM (active); in test [17], 1.38 µM (active) and 692 nM (active). Also, the Potency entry in test [7] and in [18] was “inactive” throughout.
Take `Oc1ccc(Cl)cc1Cc1ccccc1`: the Potency in test [1] is 49.6 µM (active) and inactive; in [4] it was 89.8 µM (active) and 81 µM (active); in test [5], “inactive and 49.6 µM (active)”; in [6], 21.9 µM (active) and 19.7 µM (active); in test [9] it was 11 µM (active) and 21.3 µM (active); in [10], 21.9 µM (active) and 17.6 µM (active). Also, the Potency in test [11] was 49.6 µM (active) and inactive; in test [12] it was 21.9 µM (active) and 27.9 µM (active); in test [13] it was 8.71 µM (active); in [14], “inactive and 33.1 µM (active)”; in test [15], “inactive and 49.6 µM (active)”; in [16] it was “inactive and 15.7 µM (active)”. Besides, the Potency entry in test [2], in test [7], in test [8] and in test [18] was “inactive” in each case.
Regarding `Clc1cccc(C(Cl)(Cl)Cl)n1`, the Potency entry in [1], in [2], in test [4], in test [5], in test [6] and in test [7] was “inactive” in each case. Moreover, the Potency entry in test [10], in test [11], in [13], in [15] and in test [18] was “inactive” in each case. Besides, the result in test [3] was inactive. Besides, the max response in [12] is 2.13% (inactive) and -1.58% (inactive).
